These results are taken from PubChem BioAssay AID1259422 (The Scripps Research Institute Molecular Screening Center, 2018).

About 9,300 (1.5%) of roughly 640,000 compounds were called active. No stated cut-off is given here; in the data, active means inhibition above about 32%; inactive means the rest. This excerpt belongs to a sample that is enriched for actives.

The nature of this experiment: TEAD-YAP interaction inhibition, primary screen, TEAD-YAP interaction inhibitor project, luminescence, HEK-TIYL cells (AID 1259422).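 Further: 0% = median of test compound wells and 100% = reference inhibitor wells.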 To be noted: TEAD-Gal4/YAP UAS-luciferase luminescence, at 9.12 µM, hits give high values.
In the case of `c1ccc(CNc2nc3ccccc3n2CCOc2ccccc2)cc1`, the inhibition is -21.7% (inactive).
As for `Cc1ccc(NC(=O)Cc2cccc3ccccc23)c([N+](=O)[O-])c1`, the figure is -15.6% (inactive); as for `CC(=O)Nc1cccc(-c2csc(C)n2)c1`, -2.27% (inactive).
With `CCn1nnc2c1CCN(CC(O)C(C)(C)C)C2` (configuration not stated), the inhibition was -9.09% (inactive).
In the case of `CCOCCOC(=O)C1=C(C)NC2=C(C(=O)CC(c3cccs3)C2)C1c1ccc(OC(C)=O)cc1` (configuration not stated), the inhibition is 7.32% (inactive).
Take `Cc1cccc(NC(=O)c2sc3nc4c(cc3c2N)CCC4)c1C`: the inhibition was 36.1% (active).
With `CCCn1c(SCC(=O)Nc2nc(C)cs2)nnc1-c1ccccn1`, the inhibition is 12.5% (inactive).
Regarding `CC(C)n1cnc2c(NCc3nc4ccccc4[nH]3)nc(Cl)nc21`, the inhibition was 61.8% (active).
In the case of `CCC(C)NC(=O)c1ccc(N2CCC3(CC2)OCCO3)c([N+](=O)[O-])c1` (configuration not stated), the inhibition was -13.8% (inactive).
The same measure for `COc1ccc2c(c1)CC(C(=O)Nc1ccc(-c3cn[nH]c3)cc1O[C@H]1CCOC1)CO2` (some centres not stated): 22.3% (inactive); for `COc1cccc(/C=N/NC(=O)CC23CC4CC(CC(C4)C2)C3)c1O`: 69.8% (active).
As to `CCOc1ccc(C(=O)NC(=S)Nc2ccc(N3CCCCC3)cc2)cc1`, the inhibition was -3.84% (inactive).
As for `CCOC(=O)c1[nH]ncc1CN1CCCC(N(C)CCc2ccccc2)C1` (configuration not stated), the inhibition was -7.42% (inactive).
For `CCOC(=O)C(CC)Sc1nnc2c(n1)[nH]c1ccc(F)cc12` (configuration not stated), the inhibition is -2.45% (inactive).
With `O=C(Nc1ccc2ccccc2c1)c1ccc2c(c1)C(=O)N(N1C(=O)c3ccccc3C1=O)C2=O`, the inhibition was 2.19% (inactive).
As to `Nc1nc(NCc2cccnc2)nc2c1ncn2-c1ccsc1`, the inhibition is -5.56% (inactive).
Consider `CCCOc1ccc(N2C(=O)CC(NCCc3ccc(Cl)cc3)C2=O)cc1` (configuration not stated), for which the inhibition is -11% (inactive).
For the compound `Cc1cc(C(=O)COC(=O)c2cc(Cl)cc(Cl)c2N)c(C)n1CC1CCCO1` (configuration not stated), the inhibition was 7.73% (inactive).
With `CC(C)C(=O)N=C1N=C2C=CC(Cl)=CN2Cc2ccccc21`, the inhibition is -43.4% (inactive).
In the case of `Cc1[nH]n(-c2ccc([N+](=O)[O-])cc2)c(=O)c1C=NCCN1CCN(C(=O)/C=C/c2ccccc2)CC1`, the inhibition is 13.1% (inactive).
As for `O=C(N/N=C/c1ccc2c(c1)OCO2)C12CC3CC(CC(C3)C1)C2`, the inhibition is -46.5% (inactive).
As to `C[C@@H]1CN(C(=O)C2CC23CCN(Cc2coc4ccccc4c2=O)CC3)C[C@H](C)O1` (some centres not stated), the inhibition is -6.72% (inactive).
For the compound `CCC(C)NC(=O)Nc1cccc(Cl)c1C` (configuration not stated), the inhibition was -4.8% (inactive).
As for `O=C(CN1C(=O)COc2ccc(Cl)cc21)Nc1ccccc1F`, the figure is 3.36% (inactive); as for `Cc1cc(O)cc2c1C(=O)/C(=C/c1cc3ccccc3o1)O2`, 71.4% (active); as for `COc1ccc(/C=N/NC(=O)CN(C)c2ccccc2)cc1OC`, -17.2% (inactive).
With `O=C(NNc1ccc([N+](=O)[O-])cc1[N+](=O)[O-])c1cc2ccccc2cc1O`, the inhibition was 8.71% (inactive).
With `CCOC(=O)C1=C(C)N(c2ccc(C)c(C)c2)C(=O)/C1=C\c1cccs1`, the inhibition was 3.05% (inactive).
As for `Cn1cc(-c2cc(Nc3ccc(-n4cnc(N5CCC(O)CC5)n4)cc3)ncc2Cl)cn1`, the figure is 0.35% (inactive); as for `CC(=O)Nc1ccc(Nc2nc(Nc3ccncn3)nc3c2ncn3-c2ccsc2)cc1`, 6.4% (inactive); as for `COc1ccccc1N1CCN(C(=O)CSCc2ccccc2C)CC1`, -42.5% (inactive).
With `Cc1[nH]c2ccccc2c1/C=N/NC(=O)/C(=C/c1ccccc1O)NC(=O)c1ccccc1`, the inhibition was 83% (active).
`COc1ccc(NC(=O)CCCc2nc(-c3ccc(OC)c(OC)c3)no2)cc1`: the inhibition is 1.43% (inactive).
Regarding `O=C(NCCN1CCCCC1CO)c1ccc(OC2CCN(C(=O)C3CC3)CC2)cc1` (configuration not stated), the inhibition was 1.44% (inactive).
For `CCc1cccc2sc(N(Cc3ccccn3)C(=O)CSCc3ccccc3)nc12`, the inhibition is 2.11% (inactive).
As for `O=C(N/N=C/c1cccc2ccccc12)C(=O)N/N=C/c1cccc2ccccc12`, the figure is 0.24% (inactive); as for `COCCNc1c(-c2ccc(Cl)cc2)c(=O)c1=O`, -4.73% (inactive); as for `CCOC(=O)c1cccc(NC(=O)COc2ccccc2Br)c1`, 54.5% (active).
`CC(NS(=O)(=O)c1cc(Cl)ccc1Cl)C(=O)Nc1ccc2c(c1)OCCO2` (configuration not stated): the inhibition is -9.66% (inactive).
Turning to `CCOc1ccc(-n2c(SCc3cc(C(C)=O)ccc3OC)nc3c(sc(=S)n3-c3ccccc3)c2=O)cc1`, the inhibition was -3.25% (inactive).
As for `COc1cccc(CC2=NOC(C(=O)NC(C)Cc3ccsc3)C2)c1` (configuration not stated), the inhibition is -35% (inactive).
As for `Oc1cccc(/C=N/Nc2ccc(Cl)nn2)c1O`, the figure is 79.2% (active); as for `COc1ccc(C(=O)COC(=O)COc2ccccc2C#N)c(OC)c1`, 7.04% (inactive); as for `O=C(CN1C(=O)c2ccccc2C1=O)Nc1ccc(O)cc1`, -11.7% (inactive).
Take `FC(F)Oc1ccc(-c2csc(=Nc3cccnc3)n2C2CC2)cc1`: the inhibition is 50.1% (active).
The same measure for `Nc1nc2nonc2nc1Nc1ccccc1`: 10.4% (inactive); for `COc1ccc(S(=O)(=O)N2CCc3ccccc3C2)cc1Cl`: 14.1% (inactive).
The same measure for `CC(=O)N1CCc2c(sc(NC(=O)CCSc3ccccc3)c2C(N)=O)C1`: 3.99% (inactive); for `COc1cc(OC)c(OC)cc1CN1CCN(c2ccccc2F)CC1`: 2.95% (inactive); for `O=C(NC1CCN(Cc2ccccc2)CC1)c1ccc(-c2ccccc2)s1`: -22.3% (inactive).
For `Cc1cccc(Cn2c(NCc3ccc4c(c3)OCO4)nc3c2c(=O)n(C)c(=O)n3C)c1`, the inhibition was 3.24% (inactive).
For `Cc1cc(C)n(CCc2nc3c4ccccc4n(CC(N)=O)c(=O)n3n2)n1`, the inhibition is 4.04% (inactive).
The same measure for `Cc1cc(/C=C2\Sc3ccccc3N2C)cc(C)[n+]1CCO`: 73.5% (active).
In the case of `Cc1[nH]ncc1-c1ccc2nc(NC(=O)C3COc4ccccc4C3)sc2c1` (configuration not stated), the inhibition was 60.2% (active).
Take `COc1ccc(CCNc2ncnc3nc(-c4ccc(C(N)=O)cc4)[nH]c23)cc1`: the inhibition is -4.01% (inactive).
As for `CSc1ncc(Cl)c(C(=O)N2CCN(c3cccc(Cl)c3)CC2)n1`, the figure is 39% (active).
For `O=C(NCc1ccco1)c1ccc(N2CC3CC(C2)c2cccc(=O)n2C3)c(NC(=S)Nc2ccc(Cl)cc2Cl)c1` (configuration not stated), the inhibition is -0.4% (inactive).

One may read the inhibition as the change of the read-out against control, counted positive when it falls.
